Hit rate of the full screen: of about 310,000 compounds, about 2,200 (0.71%) showed an effect of 50% or more. Effects have a minus sign here. This is one part of a sample in which strong results are shown more often than they occur.
Biological target: human ether-à-go-go-related gene (hERG) potassium channel (human, UniProt Q12809)
Assay: primary screen, population patch clamp on CHO cells stably expressing hERG; higher = less effect of the substance

Sequence of human ether-à-go-go-related gene (hERG) potassium channel (Q12809 whole entry, looked up): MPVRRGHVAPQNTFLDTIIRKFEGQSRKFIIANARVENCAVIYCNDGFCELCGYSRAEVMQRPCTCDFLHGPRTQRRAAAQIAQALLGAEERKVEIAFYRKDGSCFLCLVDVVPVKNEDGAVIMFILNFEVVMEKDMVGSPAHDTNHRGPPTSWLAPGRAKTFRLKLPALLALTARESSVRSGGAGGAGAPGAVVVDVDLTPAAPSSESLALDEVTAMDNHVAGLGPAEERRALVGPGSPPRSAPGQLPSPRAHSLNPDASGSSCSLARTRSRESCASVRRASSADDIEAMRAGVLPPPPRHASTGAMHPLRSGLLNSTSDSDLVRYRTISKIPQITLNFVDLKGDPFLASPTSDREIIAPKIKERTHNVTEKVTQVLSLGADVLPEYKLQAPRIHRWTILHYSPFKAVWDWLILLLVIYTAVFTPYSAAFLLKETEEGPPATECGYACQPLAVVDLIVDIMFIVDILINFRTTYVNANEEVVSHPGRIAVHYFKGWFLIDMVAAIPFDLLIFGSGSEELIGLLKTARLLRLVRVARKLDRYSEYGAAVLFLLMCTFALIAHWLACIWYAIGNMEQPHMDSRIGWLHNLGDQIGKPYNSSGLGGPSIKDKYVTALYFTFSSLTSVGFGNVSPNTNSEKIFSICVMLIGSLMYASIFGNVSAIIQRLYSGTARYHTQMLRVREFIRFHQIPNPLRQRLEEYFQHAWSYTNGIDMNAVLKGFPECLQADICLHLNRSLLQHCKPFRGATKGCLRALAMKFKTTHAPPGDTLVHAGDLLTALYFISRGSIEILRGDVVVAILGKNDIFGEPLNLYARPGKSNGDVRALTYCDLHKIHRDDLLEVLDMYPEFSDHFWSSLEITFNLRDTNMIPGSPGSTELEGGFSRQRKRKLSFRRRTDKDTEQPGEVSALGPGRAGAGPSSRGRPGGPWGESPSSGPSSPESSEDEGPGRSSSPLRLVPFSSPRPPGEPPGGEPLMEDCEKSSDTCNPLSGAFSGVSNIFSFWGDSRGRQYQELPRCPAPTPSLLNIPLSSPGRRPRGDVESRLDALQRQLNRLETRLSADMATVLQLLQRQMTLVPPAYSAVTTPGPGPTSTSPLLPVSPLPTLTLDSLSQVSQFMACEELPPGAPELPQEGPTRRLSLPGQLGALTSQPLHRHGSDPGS

Point of comparison: `COc1ccc(C[C@@H]2CN3C(=NC[C@@H]3Cc3ccc(O)cc3)N2C[C@H](C)NC(=O)CCC2CCCCC2)cc1`, “hERG current change (%, negative = inhibition) at 1uM” value -64.6%. Against it:
- CCCn1nc(C(=O)Nc2ccc(N3CCOCC3)cc2)c2ccccc2c1=O — higher, 1.6%
- O=C(Cn1nc(Br)nc1Br)c1ccccc1 — higher, 10.2%
- COc1cc(C2NC(=O)NC(C)=C2C(=O)NCc2ccccc2)c(Cl)cc1O (stereo not shown) — higher, 13.7%
- COCCNC(=O)C1CC(c2ccccc2C(F)(F)F)=NO1 (stereo not shown) — higher, 14.7%
- Cn1c(SCC(=O)NCCN2C(=O)CSC2=O)nc2ccccc2c1=O — higher, 7.27%
- O=C(CSc1nc2ccccc2c(=O)n1Cc1ccco1)NCc1ccco1 — higher, -40.8%
- O=C(CSc1nc2ccccc2c(=O)n1CCCN1CCOCC1)N1CCN(c2ccccc2)CC1 — higher, -6.61%
- O=C(CSc1nc2ccccc2c(=O)n1Cc1ccco1)N1CCN(c2ccccc2)CC1 — lower, -83.6%
- O=C(CSc1nc2ccccc2c(=O)n1Cc1ccco1)N1CCCCCC1 — lower, -82.8%
- CCn1c(SCC(=O)N2CCCCCC2)nc2ccccc2c1=O — higher, 2.02%
- CCn1c(SCC(=O)N2CCCC2)nc2ccccc2c1=O — higher, -7.76%
- CCCn1c(SCC(=O)N2CCN(c3ccccc3)CC2)nc2ccccc2c1=O — higher, -4.8%
- O=C(CSc1nc2ccccc2c(=O)n1Cc1ccco1)NCCN1C(=O)CSC1=O — higher, -56%
- COc1cc(OC)c(NC(=S)NCc2ccc(F)cc2)cc1Cl — higher, 8.5%
- Oc1ccccc1N1CCN(Cc2ncc(-c3ccccc3)o2)CC1 — higher, 7%
- O=C(CSc1nnnn1-c1ccc2c(c1)OCCO2)OC1CCCCC1 — higher, 6.23%
- COc1ccc(C)cc1Nc1nc(-c2c(C)[nH]c3ccccc23)cs1 — higher, 4.55%
- CSc1ccc(/C=c2\s/c(=C\C(=O)C(C)(C)C)n(CC(=O)NCCC3=CCCCC3)c2=O)cc1 — higher, -3.41%
- Cc1c(CN(C)C)c2c(n1C)C(=O)c1ccc(Br)cc1-2.Cl — higher, -2.4%
- Cc1c(CN(C)C)c2c(n1Cc1ccccc1)C(=O)c1ccc(Br)cc1-2.Cl — higher, -16.4%
- Cc1c(CN(C)C)c2c(n1Cc1ccccc1)C(=O)c1ccccc1-2.Cl — lower, -79%
- CCCCOP(=O)(OCCCC)C(O)c1ccc(N(C)C)cc1 (stereo not shown) — higher, 12.5%
- CSc1ccccc1OCc1cc(C(=O)NC2CCc3ccccc32)no1 (stereo not shown) — higher, 17.2%
- OCc1ncccc1O — higher, 8.62%
- O=[N+]([O-])c1ccc(CN2CCOCCOCCOCC2)cc1 — higher, -20.5%
- O=[N+]([O-])c1ccc(CN2CCOCCOCCN(Cc3ccc([N+](=O)[O-])cc3)CCOCC2)cc1 — lower, -86.9%
- COc1ccc(CN2CCOCCOCCN(Cc3ccc(OC)cc3)CCOCCOCC2)cc1 — lower, -84.1%
- COc1ccc(CN2CCOCCOCCOCC2)cc1 — higher, -21.8%
- O=[N+]([O-])c1ccc(CN2CCCCCC2)cc1 — higher, -0.361%
- COc1ccc(CN2CCOCCOCCOCCOCCOCC2)cc1 — higher, 7.46%
- CCCN(C(=O)CCl)C1=CCCCC1 — higher, 26.6%
- O=C(CS(=O)(=O)Cc1ccccc1)Nc1ncccn1 — higher, 13%
- C[C@@H](CN1C2=NC[C@H](Cc3ccc(O)cc3)N2C[C@H]1Cc1ccc(O)cc1)NC(=O)CCC1CCCCC1 — higher, 12.5%
- COc1ccc(C[C@H]2CN3C(=NC[C@H]3Cc3ccccc3)N2CCNC(=O)CCC2CCCCC2)cc1 — higher, -49.2%
- COc1ccc(C[C@H]2CN3C(=NC[C@@H]3C(C)C)N2CCNC(=O)CCC2CCCCC2)cc1 — lower, -86%
- C/C=C(\C)C(=O)NCCN1C2=NC[C@H](C(C)C)N2C[C@@H]1Cc1ccc(OC)cc1 — higher, -46.6%
- O=C(CCC1CCCCC1)NCCN1C2=NC[C@@H](Cc3ccccc3)N2C[C@H]1Cc1ccc(O)cc1 — higher, -0.771%
- C[C@H]1CN=C2N(CCNC(=O)CCC3CCCCC3)[C@H](Cc3ccc(O)cc3)CN21 — higher, 14.3%
- COc1ccc(C[C@H]2CN3C(=NC[C@@H]3C)N2CCNC(=O)CCC2CCCCC2)cc1 — higher, -63.7%
- COc1ccc(C[C@H]2CN3C(=NC[C@@H]3Cc3ccc(O)cc3)N2C[C@H](C)NC(=O)CCC2CCCCC2)cc1 — higher, -14.9%
- C[C@@H]1CN=C2N(CCNC(=O)CCC3CCCCC3)[C@H](Cc3ccc(O)cc3)CN21 — higher, 7.9%
- CC(C)[C@H]1CN=C2N(CCNC(=O)CCC3CCCCC3)[C@H](Cc3ccc(O)cc3)CN21 — higher, -2.53%
- COc1ccc(C[C@H]2CN3C(=NC[C@@H]3Cc3ccccc3)N2CCNC(=O)CCC2CCCCC2)cc1 — higher, -60.4%
- COc1ccc(COc2ccsc2C(=O)Nc2ccc(Cl)c(Cl)c2)cc1 — higher, 13.6%
- COc1cc(OC)cc(-c2nc(SCC(=O)Nc3ccccc3F)n[nH]2)c1 — higher, 11.9%
- CC(C)c1ccc(C(N)=S)cc1 — higher, 7.86%
- O=C(Cc1ccccc1)N1CCC2(CC1)NCCc1[nH]cnc12 — higher, 20.4%
- COc1ccc(NC(=O)/C=C/c2ccc(C)o2)cc1S(=O)(=O)N1CCOCC1 — higher, 3.88%
- COc1cc(S(=O)(=O)Nc2ccccc2N2CCCCC2)ccc1NC(C)=O — higher, -4.5%
- COC(=O)C(NC(=O)c1c(C)nn(C)c1Cl)c1ccccc1 (stereo not shown) — higher, 14.2%
- Cc1ccc2c(c1)c(C)c(C)n2CC(O)Cn1nnc2ccccc21 (stereo not shown) — higher, 12.4%
- CS(=O)(=O)NCc1nnc(SCc2c(F)cccc2Cl)o1 — higher, -1.52%
- O=C(O)c1cccc(Nc2ccc([N+](=O)[O-])c3nonc23)c1 — higher, 2.1%
- Cc1cc(=O)n2nc(N3CCCC3C(=O)Nc3cccc(Cl)c3C)sc2n1 (stereo not shown) — higher, 12.5%
